Drawing on PubChem BioAssay AID1851 (National Center for Advancing Translational Sciences (NCATS), 2009), this text covers activity, negative = inhibition and AC50 for 95 compounds.

The structures appear in SMILES notation. The whole screen tested about 16,000 compounds, of which about 5,100 (32%) were called active. About 25% were inconclusive and are not listed. Calls follow the shape of the dose curve; as a rule, active = well fitted curve in the direction sought with a large enough effect; inconclusive = small, poorly fitted or top-dose-only effect, or effect the other way; inactive = no such curve, though single readings can be large or run the other way. The list shows a part of the results.
% is scaled to controls: 0 for no effect and ±100 for the full control effect.

The target of this assay is Cytochrome P450 3A4 (Homo sapiens) (UniProt P08684). The assay is described as follows: Cytochrome panel assay with activity outcomes. The note with it: recombinant CYP, pro-luciferin dealkylation, luminescence, p450-cyp3a4; series mostly up to 57.1 µM.
Sequence of Cytochrome P450 3A4 (Homo sapiens) (P08684 whole entry, looked up): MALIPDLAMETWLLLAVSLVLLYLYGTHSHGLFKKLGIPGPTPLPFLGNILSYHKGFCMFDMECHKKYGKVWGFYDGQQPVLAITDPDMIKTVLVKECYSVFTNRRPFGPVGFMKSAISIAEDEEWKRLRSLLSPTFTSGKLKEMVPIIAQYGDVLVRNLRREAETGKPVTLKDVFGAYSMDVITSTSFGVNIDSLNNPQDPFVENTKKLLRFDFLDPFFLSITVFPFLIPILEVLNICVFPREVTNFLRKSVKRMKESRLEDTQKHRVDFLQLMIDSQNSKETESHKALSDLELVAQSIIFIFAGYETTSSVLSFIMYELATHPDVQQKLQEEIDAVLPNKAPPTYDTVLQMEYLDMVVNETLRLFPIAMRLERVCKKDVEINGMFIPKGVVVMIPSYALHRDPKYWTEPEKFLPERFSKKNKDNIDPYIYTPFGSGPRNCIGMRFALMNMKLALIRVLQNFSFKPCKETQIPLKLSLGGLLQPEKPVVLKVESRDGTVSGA
As to `COc1ccc(COC(=O)N/N=C2/C[C@@H](O)[C@@H](O)[C@@H]3[C@@H]4C(=O)N(C(C)(C)C)C(=O)[C@H]4CC[C@@H]23)cc1`, the activity, negative = inhibition is -13.5% [at 11.4 µM] (inactive).

As to `O=C1OCc2cccc3cccc1c23`, the AC50 (as a rule, the concentration giving half of the maximal activity seen) is “inactive”.

Regarding `CCCc1nnc(SCC(=O)N2C(C)CCCC2C)n1CCCOC` (stereo not given), the activity, negative = inhibition is 8.82% [at 2.29 µM] (inactive).

Take `N=c1ccn2c(n1)O[C@H]1[C@@H](OP(=O)(O)O)[C@H](CO)O[C@H]12`: the activity, negative = inhibition is -6.24% [at 11.4 µM] (inactive).

Regarding `OCCN(CCO)c1ncnc2nc[nH]c12`, the activity, negative = inhibition is -5.25% [at 11.4 µM] (inactive).

Regarding `CSc1nc2c(c(=O)[nH]1)C(c1ccncc1)C(C(=O)OC(C)C)=C(C)N2` (stereo not given), the AC50 was 1.26 µM (active).

`Cc1cnc(CNc2ncnc3ccc(-c4ccccc4Cl)cc23)cn1`: the AC50 was 2.51 µM (active).

With `O=C(CN(C(=O)CSc1nc2ccccc2o1)c1cccc(F)c1)NC1CCCCC1`, the concentration at half-maximal activity (AC50) is 12.6 µM (active).

`N#C[C@H]1CN[C@H](N)N[C@@H]1N`: the activity, negative = inhibition was -6.92% [at 11.4 µM] (inactive).

`FC(F)(F)c1ccccc1-c1nc(NCCN2CCOCC2)c2ccccc2n1`: the AC50 was 7.94 µM (active).

For `Nc1ccc(-c2nc3c(Cl)c(N)ccc3[nH]2)cc1`, the half-maximal activity concentration (AC50) is 1 µM (active).

As for `Cc1ccc(S(=O)(=O)Nc2ccc(=O)n(Cc3ccc(Cl)c(Cl)c3)c2)cc1`, the AC50 is 3.16 µM (active).

For `C/C(=N\NC(=S)Nc1cccc(C)c1)c1ccccc1`, the half-maximal activity concentration (AC50) was 8.91 µM (active).

With `CN1CCN(c2nc3c(c(=O)n(C)c(=O)n3C)n2C)CC1`, the activity, negative = inhibition was 0.305% [at 11.4 µM] (inactive).

As to `Cc1ccc(OCCNC(=O)c2cc(-n3cnnc3)ccc2Cl)cc1C`, the AC50 is 7.94 µM (active).

As for `Cc1ccc(S(=O)(=O)/C(C#N)=C/c2c(N3CC(C)OC(C)C3)nc3ccccn3c2=O)cc1` (stereo not given), the AC50 is 1.41 µM (active).

Consider `Cc1cc(C)c(S(=O)(=O)Nc2cccc(C(F)(F)F)c2)c(C)c1`, for which the AC50 is 12.6 µM (active).

As to `Nc1ncnc2c1nc(Sc1ccc(Cl)cc1)n2[C@@H]1O[C@H]2COP(=O)(O)O[C@@H]2[C@H]1O`, the AC50 result was “inactive”.

On to `CN1CC(c2ccccc2)C2(COc3ccccc3C2=O)C12C(=O)Nc1ccccc12` (stereo not given), for which the AC50 is 3.98 µM (active).

In the case of `C=CC[N+]1(CC#CCOC(c2ccccc2)c2ccccc2)CCOCC1`, the AC50 entry was “inactive”.

On to `COc1ccc(CNc2ncnc3ccc(-c4ccc(C(=O)N(C)C)cc4)cc23)c(OC)c1`, for which the AC50 was 2.51 µM (active).

In the case of `O=C(Cn1ccnc1[N+](=O)[O-])NCCO`, the AC50 entry is “inactive”.

With `COc1ccc(N2CCC(CNC(=O)Nc3ccc(OC)cc3OC)C2)cc1` (stereo not given), the AC50 is 7.08 µM (active).

Turning to `O=[N+]([O-])c1ccc(N2CCOCC2)nc1`, the activity, negative = inhibition was -4.02% [at 2.29 µM] (inactive).

For the compound `C=CCc1ccccc1OC[C@H](O)CNC(C)C`, the AC50 entry was “inactive”.

Consider `C=CCNC(=O)c1ccc(Cn2c(=S)[nH]c3cc4c(cc3c2=O)OCO4)cc1`, for which the AC50 is 7.94 µM (active).

Regarding `C[C@@H]1C(=O)N(C)C(=O)c2nc[nH]c21`, the AC50 entry was “inactive”.

`O=C(c1cccc(F)c1)N1CCC2(CC1)CN(Cc1ccccc1)C2`: the AC50 entry was “inactive”.

`Cn1c(CNC(=O)Nc2ccccc2)nnc1SCc1ccccc1`: the AC50 is 14.1 µM (active).

For the compound `Cc1ccc(Sc2c([N+](=O)[O-])ncn2C)cc1`, the activity, negative = inhibition is 11.7% [at 2.29 µM] (inactive).

As to `CC(=O)Nc1ccc(-c2cc(C(=O)O)c3cc4ccccc4cc3n2)cc1`, the activity, negative = inhibition is -8.77% [at 11.4 µM] (inactive).

For `O=c1cc(CF)[nH]c(=S)[nH]1`, the activity, negative = inhibition is -8.49% [at 11.4 µM] (inactive).

Take `Cc1nc(-c2cccnc2)sc1C(=O)Nc1ccc(Cl)cc1`: the AC50 was 14.1 µM (active).

As for `Fc1ccc(COc2ccc(Br)cc2CNCc2ccncc2)cc1`, the AC50 is 0.562 µM (active).

Regarding `COc1ccc2[nH]cc(CCNc3ccnc(-c4ccc(C(=O)N(C)C)cc4)n3)c2c1`, the concentration at half-maximal activity (AC50) was 3.16 µM (active).

With `Cc1noc(C)c1-c1cc(N(C)Cc2ccco2)ncn1`, the AC50 entry was “inactive”.

For the compound `FC(F)(F)c1ccccc1-c1ccc2ncnc(NC3CC3)c2c1`, the half-maximal activity concentration (AC50) was 1.58 µM (active).

In the case of `Cc1ccc(NC(=O)Nc2nc(-c3ccc(C)s3)cs2)cc1`, the activity, negative = inhibition was -0.444% [at 2.29 µM] (inactive).

For `COc1cccc([C@@H]2Oc3ccc(OC)cc3C(=O)[C@H]2O)c1`, the AC50 was 3.98 µM (active).

As to `CCCc1cc(=O)oc2cc(OCC(=O)N3CCc4ccccc43)ccc12`, the AC50 is 8.91 µM (active).

On to `CCN1CCN(c2nc(-c3ccccn3)nc3ccccc23)CC1`, for which the activity, negative = inhibition is 9.59% [at 2.29 µM] (inactive).

As for `CC(=O)OC[C@@H]1O[C@H](C/C=N\O[C@@H]2O[C@H](COC(C)=O)[C@@H](OC(C)=O)[C@H](OC(C)=O)[C@H]2OC(C)=O)C=C[C@@H]1OC(C)=O`, the activity, negative = inhibition is -25.4% [at 11.4 µM] (inactive).

As to `NC1CCN(c2cccc(Cl)n2)CC1`, the AC50 result is “inactive”.

`CC(C)SC(=N)N`: the AC50 entry was “inactive”.

Regarding `Cc1ccc(N(C(=O)C(F)(F)F)C(C(=O)NC2CCCCC2)c2cccs2)cc1C` (stereo not given), the AC50 was 6.31 µM (active).

Consider `CN(C)CCN1C(=O)C(O)=C(C(=O)c2cc3ccccc3o2)C1c1ccccn1` (stereo not given), for which the AC50 result is “inactive”.

`C=C1c2cccc(O)c2C(O)=C2C(=O)[C@@]3(O)C(O)=C(C(N)=O)C(=O)[C@@H](N(C)C)[C@@H]3[C@@H](O)[C@H]12`: the AC50 result was “inactive”.

For the compound `OC(CCCN1CCCCC1)(c1ccccc1)c1ccccc1`, the AC50 entry was “inactive”.

As to `COc1nc(OCCNC(C)=O)nc(N(C)C)n1`, the activity, negative = inhibition is 4.84% [at 2.29 µM] (inactive).

In the case of `O=C(O)Cc1cc2ccccc2nc1C(=O)O`, the AC50 result was “inactive”.

`CC(C)COCC1CC2(CC(C)(c3csc(N)n3)OC2=O)C(=O)O1` (stereo not given): the half-maximal activity concentration (AC50) is 14.1 µM (active).

With `O=C(Nc1cccc2ccccc12)c1cn(-c2ccccc2)nc1-c1cccs1`, the AC50 was 7.94 µM (active).

As for `O=C(O)c1cc(=O)c2c(OCC(O)COc3cccc4oc(C(=O)O)cc(=O)c34)cccc2o1`, the AC50 entry is “inactive”.

With `CCOC(=O)c1cc2sc(C)cc2n1CC(=O)N1CCN(C(=O)c2ccco2)CC1`, the half-maximal activity concentration (AC50) was 14.1 µM (active).

In the case of `CN(C)CCCn1c2c3ccccc3ccc2c2oc(=O)c3ccccc3c21`, the activity, negative = inhibition is 3.83% [at 11.4 µM] (inactive).

For the compound `CCn1nnnc1SCC(=O)NC1CCCC1`, the AC50 entry was “inactive”.

Consider `CSc1ccccc1N1CCN(C(=O)Nc2ccc3c(c2)NC(=O)CO3)CC1`, for which the AC50 result was “inactive”.

Take `O=C(O)[C@@H](c1ccccc1)[C@@H](C(=O)O)c1ccccc1`: the activity, negative = inhibition is -6.94% [at 11.4 µM] (inactive).

Regarding `Oc1ccc(Cl)cc1Cc1cc(Cl)cc(Cc2cc(Cl)ccc2O)c1O`, the activity, negative = inhibition was -24.4% [at 11.4 µM] (inactive).

On to `CCCNC(=O)OC[C@@H]1O[C@H](CCO/N=C(\C)CCN2CCc3nc(-c4ccccc4)c(-c4ccccc4)cc3C2)C=C[C@@H]1Oc1ccc(OC)cc1`, for which the AC50 is 3.16 µM (active).

With `Cc1cc(-c2ccccc2)[nH]c(=O)c1S(=O)(=O)c1ccc(Cl)cc1`, the AC50 result was “inactive”.

With `O=C(Nc1ccc(Cl)cc1C(F)(F)F)c1ccc(Cl)cc1`, the AC50 result was “inactive”.

Turning to `CCCCC[C@H](O)c1cccc(OCc2ccc3ccccc3n2)c1`, the AC50 is 12.6 µM (active).

With `Cc1cc(S(=O)(=O)NCCN(C)C)c(C)s1`, the AC50 entry is “inactive”.

With `NCCCNCCCCNCCCN`, the AC50 result is “inactive”.

Consider `Cn1cccc1C(=O)N1CCC2(CC1)CN(C(=O)Nc1ccccc1)C2`, for which the AC50 result is “inactive”.

On to `CCOc1ccc(-c2nn(-c3ccccc3)cc2/C=C2\SC(N)=NC2=O)cc1C`, for which the AC50 result is “inactive”.

As for `Cc1cc(NC(=O)Nc2ccc(N(C)C)cc2)c2cc(F)cc(F)c2n1`, the AC50 was 6.31 µM (active).

As for `Cc1cc(C)n(-c2nc(NC(C)C)nc(NC(C)C)n2)n1`, the activity, negative = inhibition was 0.214% [at 11.4 µM] (inactive).

Turning to `Cc1nc(SC(C(=O)c2ccccc2)c2ccccc2)n[nH]1` (stereo not given), the AC50 is 7.08 µM (active).

Regarding `COc1ccc(COc2ccsc2C(=O)Nc2ccc(Cl)c(Cl)c2)cc1`, the AC50 is 7.08 µM (active).

Turning to `CNCCc1ccccn1`, the activity, negative = inhibition was -3.54% [at 25.6 µM] (inactive).

Turning to `N=C1/C(=C\c2ccc(SCc3ccco3)o2)C(=O)N=C2SC=NN12`, the AC50 was 3.98 µM (active).

On to `C#CCCCO/N=C1/C[C@@H](O)[C@@H](O)[C@@H]2[C@@H]3C(=O)N(Cc4ccccc4)C(=O)[C@H]3CC[C@@H]12`, for which the activity, negative = inhibition was -23.2% [at 11.4 µM] (inactive).

In the case of `COc1ccc(/C=C(/C#N)C(=O)Nc2cc(C)ccc2C)cc1C(=O)O`, the AC50 entry is “inactive”.

For the compound `CCC(C)(C)n1nnnc1C(C(C)C)N(Cc1ccco1)Cc1cc2cc3c(cc2[nH]c1=O)OCO3` (stereo not given), the AC50 was 1 µM (active).

`CC(CC(=O)O)CC(=O)Nc1ccc(S(N)(=O)=O)cc1` (stereo not given): the activity, negative = inhibition was -4.05% [at 2.29 µM] (inactive).

On to `Cc1ccc2cc(C(=O)O)c(C)nc2c1`, for which the AC50 entry is “inactive”.

With `COc1ccccc1-c1nccc(NCc2cccc(C)c2)n1`, the AC50 was 6.31 µM (active).

With `CCOc1ccc(NC(=O)c2ccc(OC)cc2)cc1`, the AC50 entry was “inactive”.

Regarding `C=CCSc1ccsc1C(=O)O`, the AC50 entry is “inactive”.

Regarding `CCNc1ncc2nc(CCc3ccccc3)c(=O)n(-c3ccc(OC)cc3)c2n1`, the AC50 was 6.31 µM (active).

With `O=C(NCCCN1CCN(C2CCCCC2)CC1)Nc1ccccc1C(F)(F)F`, the AC50 result was “inactive”.

On to `CCOC(=O)Nc1ccc(S(=O)(=O)NCc2ccccc2)cc1`, for which the AC50 result was “inactive”.

On to `CCCNc1c(F)c(F)c2c(C)c3ccccc3nc2c1F`, for which the AC50 is 6.31 µM (active).

Take `N#Cc1cccc(-c2cncnc2NCc2cccnc2)c1`: the concentration at half-maximal activity (AC50) was 1.26 µM (active).

Turning to `Cc1nc(N/N=C/c2ccccc2)nc(N(C)c2ccccc2)c1[N+](=O)[O-]`, the concentration at half-maximal activity (AC50) was 7.08 µM (active).

For `CN(C)c1oc(-c2ccccc2)nc1C#N`, the AC50 entry was “inactive”.

As to `Cc1ccc(-c2ccc(=O)n(CC(=O)NCCN(C)C)n2)cc1`, the AC50 entry is “inactive”.

Turning to `C[C@@]1(C(NC(=O)c2ccc(-c3ccccc3)cc2)c2ccc(Cl)cc2)C[C@H]1C1CCCCC1` (stereo not given in full), the AC50 result was “inactive”.

For the compound `CSc1nc(-c2ccccc2)nn1C(=O)c1ccccc1`, the AC50 result is “inactive”.

With `O=C(NC[C@@H](O)CO)c1c(I)c(C(=O)NC[C@@H](O)CO)c(I)c(N(CCO)C(=O)CO)c1I`, the AC50 entry is “inactive”.

For the compound `CC(NC(=O)c1ccc(Cn2cc([N+](=O)[O-])cn2)o1)c1ccccc1` (stereo not given), the half-maximal activity concentration (AC50) is 25.1 µM (active).

`COc1ccc(-c2nnc3n2N=C(C)CS3)cc1`: the AC50 entry is “inactive”.

With `CN1CCCCC1=NCCCn1cnc2c1c(=O)n(C)c(=O)n2C`, the AC50 result is “inactive”.
